Among all 200,000 compounds or so, about 5,100 (2.5%) were called active. The entries come from a sample that favours actives as a whole. Values without a mark were called inactive.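 How the source made its calls: active means activation above the screen-wide mean activation plus 3 SD (cut at about 130% in these data); inactive means the rest.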
test: potentiators of IFN-gamma driven STAT1 reporter – cell-based, HTS, luciferase reporter, primary screen (AID 932); settings: NIH 3T3 STAT1-luciferase reporter, luminescence, at 5.5 µM, hits give high values, 100% = IFN-gamma alone, no compound;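 further: raw ratio to IFN-gamma control signal so 100% means no change and 0% no light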

SMILES | activation (% of control)
C/C(=N/NS(=O)(=O)c1ccccc1)c1ccc(NC(=O)C(F)(F)F)cc1 | 105%
Cc1ccc2nc(-c3ccc(NC(=O)CN(C)S(=O)(=O)c4ccccc4)cc3)sc2c1 | 102%
Cc1[nH]nc(SCC(=O)NCC(C)C)c1[N+](=O)[O-] | 102%
Cc1nn(-c2ccc([N+](=O)[O-])cc2)c(N)c1-c1ccccc1 | 164% (active)
CC(=O)c1sc(NC(=O)c2cccc3ccccc23)nc1C | 114%
O=C(Cn1ncc(N2CCCC2)c(Br)c1=O)c1ccc(Cl)cc1 | 130% (active)
CS(=O)(=O)N(CC(=O)N1CCCC1)Cc1ccccc1 | 98.3%
Cc1ccc(NC(=S)N(CCN2CCCCC2)Cc2ccco2)cc1C | 98%
Cc1ccc(N/C=C/C(=O)c2ccccc2)cc1C | 142% (active)
O=C(Nc1ccccc1)c1cccnc1Nc1ccccc1 | 99.2%
COC(=O)c1cc(NC(=O)C2C3C=CC(C3)C2C(=O)O)cc(C(=O)OC)c1 (stereo not given) | 101%
Cc1cc(=O)oc(C)c1C(=O)N1CCCCC1 | 104%
CCCc1cc(-c2nc(-c3ccc(C)cc3)cs2)ccn1 | 99.8%
COc1ccc(-c2ccc(CCC(=O)O)n2-c2ccc(O)cc2)cc1 | 101%
CN(C)CCn1c(=S)[nH]c2ccc(Cl)cc2c1=O | 95.1%
COc1cc(OC)c(C(=O)OCC(=O)N2CC(=O)Nc3ccccc32)cc1OC | 97%
O=C(O)c1ccc(NS(=O)(=O)c2ccc3c(c2)C(=O)c2cc(S(=O)(=O)Nc4ccc(C(=O)O)cc4)ccc2-3)cc1 | 95.5%
O=C(Cc1csc(Nc2nc(=S)[nH]c3ccccc23)n1)NCCCN1CCN(c2cccc(Cl)c2)CC1 | 90.9%
CN(C(=O)COc1ccccc1)c1nnc(-c2ccncc2)s1 | 107%
COc1cccc(-n2nc(C(=O)N3CCN(Cc4ccccc4)CC3)c3ccccc3c2=O)c1 | 99.9%
NS(=O)(=O)c1ccc(NC(=S)NNC(=O)c2cccs2)cc1 | 104%
CCCCN1C(=O)CCC(C(=O)O)C1c1ccc(OC)cc1 (stereo not given) | 107%
C=C(C)C(=O)Nc1cccc(C(C)=O)c1 | 102%
Cc1cccc(NC(=O)c2cc(N3C(=O)CCC3=O)ccc2Cl)n1 | 98.4%
COc1ccc2nc(NC(=O)c3ccc(Br)s3)sc2c1 | 158% (active)

SMILES | activation (% of control)
Cc1cc(C)c2nc(NC(=O)c3ccc4c(c3)OCO4)sc2c1 | 98.5%
CSc1ccccc1NC(=O)CN(C)CC(=O)Nc1cccc(Br)c1 | 89.3%
Cn1c(=O)c2c(ncn2CC(=O)N/N=C/c2cn[nH]c2-c2ccc(F)cc2)n(C)c1=O | 109%
O=C(Cn1c(-c2ccccn2)nc2ccccc21)NCCN1CCOCC1 | 101%
CN(C(=O)COc1ncnc2c1cnn2-c1ccccc1)C1CCCCC1 | 94.4%
Fc1ccc2nc(N3CCCCC3)sc2c1 | 147% (active)
CNC(=S)N/N=C/c1ccc(OCc2ccccc2)c(Br)c1 | 119%
NC(=O)Cc1ccc2sc(-c3ccccc3)nc2c1 | 180% (active)
Cc1cccc(-n2c(O)c(C=Nc3ccccc3N)c(=O)[nH]c2=O)c1 | 156% (active)
COc1cc(S(=O)(=O)N2CCOCC2)ccc1NC(=O)COc1ccc(N(C)S(=O)(=O)c2ccc(C)cc2)cc1 | 88.9%
O=[N+]([O-])c1ccc(NCCCO)c(C(F)(F)F)c1 | 105%
COc1ccc(-n2cnc3cc(NCc4ccco4)ccc32)cc1 | 137% (active)
CCOc1ccc(OCc2cccc(C(=O)N(CC)CC)c2)cc1 | 43.9%
O=C(Nc1ccc(Cl)cn1)c1cnn2cccnc12 | 153% (active)
COc1ccc(/C=N/Nc2nc3ccccc3c(=O)[nH]2)cc1 | 155% (active)
COc1ccc(-c2nn(-c3ccccc3)cc2/C=C\C(=O)Nc2ccc(C(=O)O)cc2)cc1 | 103%
C=CCN1C(=O)C(O)(CC(=O)c2ccccn2)c2ccccc21 (stereo not given) | 104%
CCOC(=O)c1sc2nc(SC)nc(-c3ccccc3)c2c1N | 90%
CN(C)S(=O)(=O)N1CCN(c2ccc([N+](=O)[O-])cc2)CC1 | 110%
CCOC(=O)c1ccc(NC(=O)c2cc(=O)[nH]c3ccccc23)cc1 | 102%
CCOc1ccc(C(=O)NC2CCN(CC(=O)NCc3cccs3)CC2)cc1 | 105%
Cc1cc(C)cc(C(=O)NC2C(=O)N3C(C(=O)O)=C(CSc4nnc(C)s4)CSC23)c1 (stereo not given) | 93.1%
CC(C)(C)C(=O)NCCCNc1ccc([N+](=O)[O-])cc1 | 112%
CC(=O)c1cnc(-c2ccccc2)s1 | 116%
Cc1nc([N+](=O)[O-])cn1CC(=O)Nc1ccc2c(c1)OCO2 | 101%

SMILES | activation (% of control)
Cn1cccc1C(C#N)c1ccccc1C#N (stereo not given) | 100%
Cc1cccc(NC(=O)Nc2nnc(-c3ccccc3)o2)c1 | 99.5%
CCCn1c(SCC(=O)Nc2ccc(C)c(S(=O)(=O)N3CCOCC3)c2)n[nH]c1=O | 90.6%
Cc1nn(-c2ccccc2)c(NC(=O)c2cccs2)c(-c2ccc(Cl)cc2)c1=O | 107%
Cc1ccccc1CC1(CO)CCCN(C(=O)c2cc(-c3ccccc3)no2)C1 (stereo not given) | 104%
Cc1ccc(NC(=S)N(CCN(C)C)Cc2cccs2)cc1C | 97.2%
CC(=O)c1cccc(NC(=O)Nc2ccc(C)cc2)c1 | 118%
Cc1ccc(NC(=O)Nc2ccc3oc(C)nc3c2)cc1 | 177% (active)
COC(=O)c1ccc(CN2CCN(CCCc3ccccc3)C(CCO)C2)cc1 (stereo not given) | 96.7%
Cc1ccc(C(=O)CNc2ccc(F)cc2)cc1 | 111%
N#Cc1ccccc1NC(=O)COc1c(Br)cc(Br)c2cccnc12 | 77.3%
CC(=O)OC(COc1ccc(F)cc1)Cn1cnc2ccccc21 (stereo not given) | 103%
CCOc1nc(-c2ccc(OC)cc2)ccc1-c1noc(-c2cc(OC)c(OC)c(OC)c2)n1 | 102%
CCOC(=O)c1cc(-c2ccc(F)cc2)n(CC(=O)NCc2ccccn2)c1C | 96.2%
O=C(NCCCn1ccnc1)c1cc(-c2ccccc2)on1 | 161% (active)
Cc1nn2c3cc(N4CCOCC4)ccc3nc2c2ccccc12 | 134% (active)
CN(C)c1ccc(C=NCCc2ccc(S(N)(=O)=O)cc2)cc1 | 101%
O=C(O)/C=C\C(=O)Nc1ccc(OCc2ccccc2)cc1 | 120%
O=C(Nc1ccc(Oc2ccccc2)cc1)c1ccco1 | 132% (active)
O=C(CCN1CCCCC1)N=Nc1c(O)[nH]c2ccccc12 | 93.5%
CCOC(=O)c1ccc(-c2ccc(C(=O)Nc3cccnc3)o2)cc1 | 132% (active)
CSc1ccc(/C=N\NC(=O)COc2ccc(Cl)cc2Br)cc1 | 103%
COc1ccc2nc(Nc3nc(-c4ccncc4)cs3)sc2c1 | 140% (active)
CN(C)/C=C/C(=O)c1cnc2sccn2c1=O | 105%
COc1ccccc1C(=O)CSc1cccc[n+]1[O-] | 105%

SMILES | activation (% of control)
O=C(CS(=O)(=O)Cc1ccccc1)NCC1CCCO1 (stereo not given) | 94.5%
COc1cc(-c2nc(-c3ccncc3)no2)cc(OC)c1OC | 97.3%
CCCc1c(C)nc2c(Br)cccc2c1Cl | 97.5%
CCN(CC)S(=O)(=O)c1ccc(NC(=O)c2cccnc2Cl)c(NC(=O)c2cccnc2Cl)c1 | 88.7%
COc1ccc(CCNC(=O)COC(=O)/C=C/c2cccs2)cc1OC | 90.8%
COc1ccc(NC(=O)c2ccc(C#CC(C)(C)O)cc2)cc1 | 106%
CCN(CC)N=Nc1cccc(NC(C)=O)c1 | 88.6%
O=C1COc2ccc(C(=O)COC(=O)c3cccnc3Cl)cc2N1 | 109%
COc1ccc(-n2nc3c(c2NC(=O)c2ccc(N4C(=O)CCC4=O)cc2)CSC3)cc1 | 96.7%
COc1cc(CNc2ncn[nH]2)ccc1OCc1ccccc1C | 131% (active)
O=C(Nc1nc2ccccc2s1)c1ccc2c(c1)OCO2 | 130% (active)
COc1ccccc1-n1c(=S)[nH]c2c(sc(=S)n2-c2ccc(C)cc2C)c1=O | 97.7%
CN(C)/C=C(/C(=O)c1ccc(F)cc1)S(=O)(=O)c1ccc(F)cc1 | 106%
O=C(Nc1ccc(C(=O)O)cc1)/C(=C/c1ccc([N+](=O)[O-])cc1)NC(=O)c1ccccc1 | 94.6%
CCSC1=NCCN1C(=O)c1ccc(S(=O)(=O)N(CC)CC)cc1 | 95.6%
CCc1ccc(/C=C2\SC(N3CCOCC3)=NC2=O)cc1 | 103%
CC(=O)Nc1ccc(S(=O)(=O)NC2(C(F)(F)F)C(=O)Nc3c2c(=O)[nH]c(=O)n3Cc2ccccc2)cc1 (stereo not given) | 108%
CCOc1ccc(NC(=O)CN(C)CC(=O)NC(C)c2ccccc2)cc1OCC (stereo not given) | 99.4%
OCC1(CCc2ccccc2)CCN(Cc2ccc3nsnc3c2)CC1 | 100%
CNC(=S)Nc1ccc([N+](=O)[O-])cc1 | 96.9%
Cn1nnc2cc(C(=O)NCCC3=CCCCC3)ccc21 | 153% (active)
COc1ccc(/C=C2/SC(=O)N(CCCCCC(=O)Nc3ccccc3C(=O)O)C2=S)cc1 | 102%
N/C(=N\OC(=O)CC1CCCCC1)c1ccccc1 | 116%
Nc1nc(NCCCN2CCOCC2)nc(Nc2ccccc2)c1[N+](=O)[O-] | 103%
O=c1c(-c2ccccc2)coc2c(CN3CCOCC3)c(O)ccc12 | 100%

— PubChem BioAssay AID932 (The Scripps Research Institute Molecular Screening Center, 2007)
